This note sets out measurements from PubChem BioAssay (NCATS).

Assay [1] can be described thus: qHTS of pediatric cancer cell lines to identify multiple opportunities for drug repurposing: Primary screen for BT-37 cells (AID 1347094).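 For activity change, negative = cytotoxic: series mostly up to about 57 µM; plate controls were DMSO for no effect and bortezomib for full effect.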 A digest of the protocol:
(§1)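 Cells seeded at 500-1,000 cells/well in growth media, rested 5 hours at 37 degrees C, 5% CO2, then dosed; MIPE compounds at 11-point (from 0.78 nM) and NPC at 8-point (from 0.59 nM) final concentrations. Viability by CellTiter-Glo luminescence after 48 hours.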
For orientation: In qHTS, concentration-response curves come from the screen itself.

A short description of assay [2]: qHTS of pediatric cancer cell lines to identify multiple opportunities for drug repurposing: Primary screen for NB-EBc1 cells (AID 1347095).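 For activity change, negative = cytotoxic: plate controls were DMSO neutral control for no effect and bortezomib for full effect.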 A digest of the protocol: as §1
Assay [3] can be described thus: qHTS of pediatric cancer cell lines to identify multiple opportunities for drug repurposing: Primary screen for U-2 OS cells (AID 1347096).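 For activity change, negative = cytotoxic: plate controls were DMSO wells for no effect and bortezomib positive control wells for full effect.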 Note: nearly all actives have a fitted effect of over 50% in size. A digest of the protocol: (§2)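 Cells (500-1,000/well) rested 5 h, then received compounds for 48 h; metabolically active cells were measured by CellTiter-Glo luminescence. Final concentrations spanned up to 46 µM (MIPE, 11-point) or 0.59 nM-46 µM (NPC, 8-point) in primary screens, 11-point in follow-ups.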

Assay [4] in a line: qHTS of pediatric cancer cell lines to identify multiple opportunities for drug repurposing: Primary screen for Saos-2 cells (AID 1347097). For activity change, negative = cytotoxic: % is set by controls: 0 for no effect and ±100 for the full control effect. Note: nearly all actives have a fitted effect of over 40% in size. Summed up:
as §1

The nature of assay [5]: qHTS of pediatric cancer cell lines to identify multiple opportunities for drug repurposing: Primary screen for NB1643 cells (AID 1347099).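 For activity change, negative = cytotoxic: plate controls were DMSO neutral control for no effect and bortezomib positive control for full effect.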 Note: nearly all actives have a fitted effect of over 50% in size. Summed up:
as §1

Assay [6] is described as follows: qHTS of pediatric cancer cell lines to identify multiple opportunities for drug repurposing: Primary screen for LAN-5 cells (AID 1347100).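 For activity change, negative = cytotoxic: plate controls were DMSO neutral control for no effect and bortezomib positive control for full effect.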 A digest of the protocol:
as §2

Assay [7] can be described thus: qHTS of pediatric cancer cell lines to identify multiple opportunities for drug repurposing: Primary screen for Rh18 cells (AID 1347102). For activity change, negative = cytotoxic: % is set by controls: 0 for no effect and ±100 for the full control effect. Note: nearly all actives have a fitted effect of over 65% in size. Summed up:
as §2

Assay [8] can be described thus: qHTS of pediatric cancer cell lines to identify multiple opportunities for drug repurposing: Primary screen for OHS-50 cells (AID 1347103).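 For activity change, negative = cytotoxic: plate controls were DMSO neutral control for no effect and bortezomib positive control for full effect.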 Note: nearly all actives have a fitted effect of over 40% in size. A digest of the protocol:
as §2

Assay [9] in a line: qHTS of pediatric cancer cell lines to identify multiple opportunities for drug repurposing: Primary screen for RD cells (AID 1347104).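 For activity change, negative = cytotoxic: plate controls were DMSO for no effect and bortezomib for full effect.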 Note: nearly all actives have a fitted effect of over 55% in size. A digest of the protocol:
as §1

A short description of assay [10]: qHTS of pediatric cancer cell lines to identify multiple opportunities for drug repurposing: Primary screen for control Hh wild type fibroblast cells (AID 1347106).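 For activity change, negative = cytotoxic: series mostly up to about 46 µM; % is set by controls: 0 for no effect and ±100 for the full control effect; a drop in luminescence marks cytotoxicity and a rise apparent proliferation.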 Note: nearly all actives have a fitted effect of over 55% in size. Summed up: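 Cells (500-1,000/well) in growth media were settled 5 h at 37 degrees C, then given compounds for 48 h. Viability was read as CellTiter-Glo luminescence. Primary runs used MIPE at 11 points (0.78 nM-46 µM) and NPC at 8 points (0.59 nM-46 µM); follow-ups used 11 points.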

The nature of assay [11]: qHTS of pediatric cancer cell lines to identify multiple opportunities for drug repurposing: Primary screen for BT-12 cells (AID 1347101).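 For activity change, negative = cytotoxic: plate controls were DMSO for no effect and bortezomib positive control for full effect.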 Note: nearly all actives have a fitted effect of over 25% in size. A digest of the protocol:
as §2

Assay [12] can be described thus: qHTS of pediatric cancer cell lines to identify multiple opportunities for drug repurposing: Primary screen for MG 63 (6-TG R) cells (AID 1347105). For activity change, negative = cytotoxic: % is set by controls: 0 for no effect and ±100 for the full control effect. Note: nearly all actives have a fitted effect of over 50% in size. A digest of the protocol:
as §1

Assay [13] can be described thus: qHTS of pediatric cancer cell lines to identify multiple opportunities for drug repurposing: Primary screen for Rh30 cells (AID 1347107). For activity change, negative = cytotoxic: series mostly up to about 46 µM; % is set by controls: 0 for no effect and ±100 for the full control effect. Note: nearly all actives have a fitted effect of over 75% in size. Summed up: as §2
The nature of assay [14]: qHTS of pediatric cancer cell lines to identify multiple opportunities for drug repurposing: Primary screen for Rh41 cells (AID 1347108).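 For activity change, negative = cytotoxic: series mostly up to about 46 µM; luminescence drop marks cytotoxic hits.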 Note: nearly all actives have a fitted effect of over 70% in size. Summed up:
as §1

Assay [15] in a line: qHTS of pediatric cancer cell lines to identify multiple opportunities for drug repurposing: Primary screen for SK-N-SH cells (AID 1347098). Note: nearly all actives have a fitted effect of over 65% in size. Summed up:
as §2

Assay [16] can be described thus: qHTS of pediatric cancer cell lines to identify multiple opportunities for drug repurposing: Confirmatory screen for NB1643 cells (AID 1347109).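 For activity change, negative = cytotoxic: plate controls were DMSO for no effect and bortezomib for full effect.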 Note: nearly all actives have a fitted effect of over 45% in size. A digest of the protocol: as §2
The nature of assay [17]: qHTS of pediatric cancer cell lines to identify multiple opportunities for drug repurposing: Confirmatory screen for A673 cells (AID 1347110).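 Note: cells exposed to compound for 48 h before the viability read; nearly all actives have a fitted effect of over 65% in size.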 A digest of the protocol: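 A673 cells seeded at 500-1,000 cells/well, rested 5 h, then dosed; primary MIPE 11-point (0.78 nM to 46 µM), NPC (0.59 nM to 46 µM); confirmatory 11-point. CellTiter-Glo luminescence after 48 h.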
Assay [18] in a line: qHTS of pediatric cancer cell lines to identify multiple opportunities for drug repurposing: Confirmatory screen for BT-12 cells (AID 1347112). Note: nearly all actives have a fitted effect of over 55% in size. A digest of the protocol:
as §2

The nature of assay [19]: qHTS of pediatric cancer cell lines to identify multiple opportunities for drug repurposing: Confirmatory screen for LAN-5 cells (AID 1347113). Note: nearly all actives have a fitted effect of over 65% in size. Summed up: as §2
Assay [20] can be described thus: qHTS of pediatric cancer cell lines to identify multiple opportunities for drug repurposing: Confirmatory screen for SK-N-MC cells (AID 1347111).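 Note: cells exposed to compound for 48 h before the readout; nearly all actives have a fitted effect of over 70% in size.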 A digest of the protocol:
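Seed 500-1,000 cells/well; rest 5 h at 37 degrees C. Pin-transfer compounds, 11-point titration. Incubate 48 h. Add CellTiter-Glo, 15 min RT, read luminescence.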

Results filed as inconclusive are left out. Values without a mark were called inactive. Calls of active or inactive are those of the source. Calls come from the whole dose curve; as a rule, active = well fitted curve in the direction sought with a large enough effect; inconclusive = small, poorly fitted or top-dose-only effect, or another doubt; inactive = no such curve, though single readings can be large; an effect the other way counts as inactive or inconclusive.
Potency is the fitted concentration of half-maximal effect.

As to `Nc1ccc(C(=O)Nc2cccc(-c3nc(N4CCOCC4)c4oc5ncccc5c4n3)c2)cn1`, the Potency in assay [1] was 13.7 µM (active); in assay [2], 2.35 µM (active); in [3], 18.7 µM (active); in [4] it was 8.33 µM (active); in assay [5] it was 2.35 µM (active); in assay [6], 6.62 µM (active). Besides, the Potency is 14.8 µM (active) in assay [7], 6.11 µM (active) in assay [8] and 10.5 µM (active) in assay [9]. Besides, the Potency entry in [10] was “inactive”.
Consider `O=C(O)[C@H](CC(=O)N1C[C@@H]2CCCC[C@H]2C1)Cc1ccccc1`, for which the Potency entry in assay [1], in [2], in [3], in [4], in assay [5] and in assay [6] was “inactive” in each case. Besides, the Potency result in assay [11], in assay [7], in assay [8], in [9], in assay [12] and in assay [10] was “inactive” each time. The Potency result in assay [13] and in assay [14] was “inactive” throughout.
Turning to `CCc1ccc(C(=O)Nc2cc(CN3CCN(C)CC3)cc(C(F)(F)F)c2)cc1C#Cc1cnc2ccnn2c1`, the Potency in [1] was 24.3 µM (active); in [2], 11.8 µM (active); in assay [3], 23.5 µM (active); in assay [4], 14.8 µM (active); in [5], 1.18 µM (active); in assay [11], 27.3 µM (active). Also, the Potency in [7] is 14.8 µM (active); in [9], 18.7 µM (active); in assay [12] it was 18.7 µM (active); in assay [13] it was 14.8 µM (active); in assay [14], 9.35 µM (active). Further, in assay [10], the Potency result was “inactive”.
As to `CC[C@H](CC[C@@H](C)[C@H]1CC[C@H]2[C@@H]3CC=C4C[C@@H](O)CC[C@]4(C)[C@@H]3CC[C@]12C)C(C)C`, the Potency entry in [1], in assay [2], in [3], in assay [4], in assay [6] and in [11] was “inactive” each time. For the same compound, the Potency entry in assay [7], in [8], in [9], in assay [12] and in assay [10] was “inactive” each time.
`CCN1CCN(C(=O)N[C@H](C(=O)N[C@@H]2C(=O)N3C(C(=O)O)=C(CSc4nnnn4C)CS[C@@H]23)c2ccc(O)cc2)C(=O)C1=O`: the activity change, negative = cytotoxic in assay [1] is 17.1% [at 11.5 µM]; in assay [2], 14.5% [at 9.22 µM]; in assay [3] it was 20.8% [at 9.22 µM]; in [4] it was 18.2% [at 9.22 µM]; in [5], 17.1% [at 9.22 µM]; in assay [11], 17.1% [at 11.5 µM]. Besides, the activity change, negative = cytotoxic is 10.3% [at 9.22 µM] in assay [7]; 20.3% [at 11.5 µM] in assay [8]; 6.64% [at 9.22 µM] in assay [9]; 4.31% [at 9.22 µM] in [12]; -2.3% [at 9.22 µM] in [10]; 26.1% [at 9.22 µM] in assay [13]. Also, the activity change, negative = cytotoxic in assay [14] was 38.6% [at 9.22 µM].
With `Nc1ccn(C[C@@H](CO)OCP(=O)(O)O)c(=O)n1`, the Potency entry in [1], in assay [2], in assay [3], in [4], in assay [5] and in assay [6] was “inactive” in each case. Besides, the Potency result in assay [11], in assay [7], in assay [8], in assay [9], in assay [12] and in [10] was “inactive” throughout. Also, the Potency entry in assay [14] was “inactive”.
Consider `CCCNS(=O)(=O)Nc1ncnc(OCCOc2ncc(Br)cn2)c1-c1ccc(Br)cc1`, for which the Potency result in [1], in [2], in assay [3], in assay [4], in assay [15] and in assay [6] was “inactive” throughout. Moreover, the Potency entry in assay [8], in [9], in assay [12], in assay [10] and in [13] was “inactive” in each case.
As to `OCC(O)C(O)C(O)CO` (stereo unspecified), the Potency entry in assay [1], in [2], in assay [3], in assay [4], in assay [5] and in assay [6] was “inactive” throughout. Further, the Potency result in [7], in assay [12], in assay [10], in assay [13] and in [14] was “inactive” throughout.
In the case of `CC(=O)SCC(Cc1ccccc1)C(=O)NCC(=O)OCc1ccccc1` (stereo unspecified), the Potency was 0.344 µM (active) in [1]; 1.66 µM (active) in [2]; 3.72 µM (active) in [3]; 4.69 µM (active) in [4]; 0.271 µM (active) in assay [15]; 0.296 µM (active) in assay [6]. Besides, the Potency in assay [11] was 3.43 µM (active); in assay [8] it was 19.3 µM (active); in [9] it was 2.09 µM (active); in assay [14], 5.9 µM (active). The Potency entry in assay [16], in assay [17], in assay [18] and in assay [19] was “inactive” each time.
Turning to `COc1cc(CCc2cc(NC(=O)c3ccc(N4C[C@@H](C)N[C@@H](C)C4)cc3)n[nH]2)cc(OC)c1`, the Potency in assay [1] was 27.3 µM (active); in [2], 14.8 µM (active); in [3], 23.5 µM (active); in assay [4] it was 5.9 µM (active); in assay [15] it was 6.07 µM (active); in [6], 4.18 µM (active). In addition, the Potency in assay [11] is 27.3 µM (active); in assay [7], 5.9 µM (active); in [8], 5.44 µM (active); in [9], 16.6 µM (active); in assay [10], 33.2 µM (active); in assay [13] it was 18.7 µM (active). In addition, in assay [14], the Potency was 5.9 µM (active).
Regarding `CC(C)N(CC[C@H](c1ccccc1)c1cc(CO)ccc1O)C(C)C`, the Potency entry in assay [1], in assay [2], in [3], in assay [4], in assay [5] and in assay [6] was “inactive” in each case. The Potency entry in [11], in [7], in [9], in assay [12], in assay [10] and in [13] was “inactive” throughout. The Potency result in assay [14] was “inactive”.
Take `COc1cccc2c1C(=O)c1c(O)c3c(c(O)c1C2=O)C[C@@](O)(C(=O)CO)C[C@@H]3O[C@H]1C[C@H](N)[C@H](OC2CCCCO2)[C@H](C)O1` (stereo partly specified): the Potency in assay [1] was 1.93 µM (active); in [2] it was 0.296 µM (active); in assay [6], 0.469 µM (active); in assay [9], 13.2 µM (active); in assay [16], 1.65 µM (active); in [17], 2.61 µM (active). Also, the figures for the Potency in assay [20], in [18] and in assay [19] were 737 nM (active), 10.4 µM (active) and 1.17 µM (active), respectively. Moreover, the Potency entry in assay [3], in assay [4], in assay [15], in assay [10] and in assay [13] was “inactive” in each case.
As to `C[C@H]1O[C@H](O[C@H]2[C@H](O)[C@@H](O)[C@@H](O[C@H]3[C@H](O)[C@@H](O)C(O)O[C@H]3CO)O[C@H]2CO)[C@H](O)[C@@H](O)[C@H]1N[C@H]1C=C(CO)[C@@H](O)[C@H](O)[C@@H]1O` (stereo partly specified), the Potency in [1] was 1.72 µM (active); in assay [4], 2.35 µM (active); in assay [11], 2.17 µM (active); in [8] it was 2.17 µM (active). Moreover, the Potency result in assay [2], in [3], in [15], in assay [7], in [9] and in assay [12] was “inactive” each time. In addition, the Potency entry in assay [10] and in assay [14] was “inactive” each time.
